Data from the supplement of paper PMC9694430.
Counter-ions that a name gives are not always drawn.

Tests used:
Test in all cases: thermal shift delta Tm vs DMSO control; higher = stronger stabilization (binding)
Conditions in all cases: 12.5 µM; protein concentration 2 µM
LOC_OS04G57630-cb004 = tested on: LOC_OS04G57630-cb004
Procedure, shortened: (§1)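 The melting temperature shift given here is a triplicate mean, measured against protein that received only DMSO. Melting temperatures came from Boltzmann fits of differential scanning fluorimetry data on E. coli-expressed, purified rice kinase domain constructs. Each 19.5 μl well contained 2 μM kinase, 100 mM potassium phosphate pH 7.5, 150 mM NaCl, 10% glycerol, 5 × SYPRO Orange and compound in DMSO. Plates were scanned from 25°C to 95°C at 0.05°C/s.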

LOC_OS05G07850-cb002 = tested on: LOC_OS05G07850-cb002
Procedure, shortened: as §1

LOC_OS05G16824-cb004 = tested on: LOC_OS05G16824-cb004
Procedure, shortened: as §1

LOC_OS05G28520-cb001 = tested on: LOC_OS05G28520-cb001
Procedure, shortened: as §1

LOC_OS05G30820-cb001 = tested on: LOC_OS05G30820-cb001
Procedure, shortened: as §1

LOC_OS05G43570-cb004 = tested on: LOC_OS05G43570-cb004
Procedure, shortened: as §1

LOC_OS06G16330-cb003 = tested on: LOC_OS06G16330-cb003
Procedure, shortened: as §1

LOC_OS06G22820-cb001 = tested on: T1, LOC_OS06G22820-cb001
T1 sequence (whole entry): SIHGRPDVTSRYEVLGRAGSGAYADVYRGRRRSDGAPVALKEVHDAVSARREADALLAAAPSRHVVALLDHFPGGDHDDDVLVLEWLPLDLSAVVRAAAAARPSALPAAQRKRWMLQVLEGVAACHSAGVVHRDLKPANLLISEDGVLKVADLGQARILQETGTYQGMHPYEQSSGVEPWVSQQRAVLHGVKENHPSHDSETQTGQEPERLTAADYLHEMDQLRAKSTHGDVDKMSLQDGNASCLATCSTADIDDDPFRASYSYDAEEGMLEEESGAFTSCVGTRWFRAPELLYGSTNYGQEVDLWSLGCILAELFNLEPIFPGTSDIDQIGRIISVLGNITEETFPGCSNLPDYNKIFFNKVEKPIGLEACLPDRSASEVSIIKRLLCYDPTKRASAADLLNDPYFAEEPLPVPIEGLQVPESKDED
Procedure, shortened: as §1

LOC_OS07G06570-cb004 = tested on: LOC_OS07G06570-cb004
Procedure, shortened: as §1

LOC_OS07G07230-cb001 = tested on: LOC_OS07G07230-cb001
Procedure, shortened: as §1

LOC_OS06G16330-cb003, sequence (as listed by the source): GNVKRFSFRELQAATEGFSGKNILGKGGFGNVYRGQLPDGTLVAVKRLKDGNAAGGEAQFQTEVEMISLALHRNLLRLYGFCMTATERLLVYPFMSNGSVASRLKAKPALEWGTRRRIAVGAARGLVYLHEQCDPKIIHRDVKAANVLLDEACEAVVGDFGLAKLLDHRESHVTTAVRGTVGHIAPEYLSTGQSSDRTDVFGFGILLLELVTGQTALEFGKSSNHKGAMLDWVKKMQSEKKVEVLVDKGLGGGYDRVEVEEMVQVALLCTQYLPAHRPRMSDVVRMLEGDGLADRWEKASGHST

| SMILES | thermal shift delta Tm (LOC_OS04G57630-cb004) [°C] | thermal shift delta Tm (LOC_OS05G07850-cb002) [°C] | thermal shift delta Tm (LOC_OS05G16824-cb004) [°C] | thermal shift delta Tm (LOC_OS05G28520-cb001) [°C] | thermal shift delta Tm (LOC_OS05G30820-cb001) [°C] | thermal shift delta Tm (LOC_OS05G43570-cb004) [°C] | thermal shift delta Tm (LOC_OS06G16330-cb003) [°C] | thermal shift delta Tm (LOC_OS06G22820-cb001) [°C] | thermal shift delta Tm (LOC_OS07G06570-cb004) [°C] | thermal shift delta Tm (LOC_OS07G07230-cb001) [°C] |
| --- | --- | --- | --- | --- | --- | --- | --- | --- | --- | --- |
| CCOc1cc(N2CCC(O)CC2)ccc1Nc1ncc2c(n1)N(C)c1ccccc1C(=O)N2C | -0.09 | 1.85 | -1.07 | 0.32 | 0.48 | 0.23 | 0.05 | 0.49 | 1.48 | 0.47 |
| O=c1sn(-c2cccc3ccccc23)c(=O)n1Cc1ccccc1 [Tideglusib] | -0.25 | -3.79 | -13.5 | 0.99 | 0.39 | 0.01 | 0.99 | 0.6 | 1 | 0.27 |
| COc1cc(N2CCC(N(C)C)CC2)ccc1Nc1ncc(Cl)c(Nc2ccccc2P(C)(C)=O)n1 | 2.89 | 15 | 6.56 | 0.2 | 1.4 | 0.32 | 8.95 | 0.49 | 1.14 | 0.35 |
| Cc1ccc(S(=O)(=O)/C=C/C#N)cc1 | 2.48 | 7.56 | -14.7 | 0.54 | -0.01 | -0.14 | -0.31 | 0.01 | 1.13 | -0.21 |
| c1ccc(-c2[nH]ncc2-c2ccnc3ccccc23)nc1 | 0.26 | 3.02 | 0.42 | 0.19 | 0.24 | 0.65 | -2.93 | 0.08 | 0.81 | 0.53 |
| NC(=O)c1ccc2nc(-c3ccc(Oc4ccc(Cl)cc4)cc3)[nH]c2c1 [Chk2 Inhibitor II (BML-277)] | -0.02 | 3.29 | 2.79 | 0.29 | -0.18 | 0.06 | 0.28 | 0.74 | -0.16 | -0.75 |
| CC1(COc2ccc3c(c2)ncn3-c2ccc3cccc(N4CCC(N)CC4)c3n2)COC1 | 5.42 | 16.1 | 11.8 | 0.28 | 1.67 | 0.2 | 7.62 | 0.26 | 0.43 | -0.34 |
| COc1cc(N2CCC(N)CC2)ccc1Nc1ncc(Cl)c(-c2c[nH]c3ccccc23)n1 | 4.46 | 13.4 | 8.24 | 1.74 | 2.33 | 1.06 | 10.4 | 0.85 | 2.26 | 1.14 |
| Cc1ncc(-c2ccnc(Nc3ccc(S(C)(=O)=O)cc3)n2)n1C(C)C | 1.43 | 11.2 | 6.1 | 0.35 | 1.14 | 0.74 | 5.53 | 1.02 | 0.69 | 0.17 |
| Cc1ccc(NC(=O)Nc2cc(C(F)(F)F)ccc2F)cc1Nc1ccc2c(c1)NC(=O)/C2=C\c1ccc[nH]1 | 0.83 | 1.9 | 2.11 | 0.81 | 0.73 | 1.98 | 1.54 | 1.12 | -0.24 | 1.34 |
| CCn1c(=O)c(-c2ccc(Cl)cc2Cl)cc2cnc(Nc3ccc(N4CCNCC4)c(F)c3)nc21 | 4.17 | 10.6 | 6 | 2.8 | 0.68 | 0.35 | 6.75 | 0.87 | 1.3 | 4.1 |
| N#CC1(c2ccc(NC(=O)c3cccnc3NCc3ccncc3)cc2)CCCC1 [Apatinib] | 0.34 | 0.8 | -5.15 | 0.2 | 0.66 | 0.51 | -0.32 | 0.38 | 1.2 | 0.05 |
| Cc1csc(-c2nnc(Nc3ccc(Oc4ncccc4-c4ccnc(N)n4)cc3)c3ccccc23)c1 | 0.49 | 6.74 | 1.04 | 0.38 | 0.85 | 0.03 | 3.12 | 0.66 | 0.09 | 0.17 |
| Clc1ccc(C2(c3ccc(-c4cn[nH]c4)cc3)CCNCC2)cc1 | 0.35 | 1.23 | -0.22 | 0.22 | 0.51 | 1.87 | 0.19 | 0.61 | 1.01 | 0.03 |
| CCS(=O)(=O)c1cccc(-c2cc(C(=O)NC3CCN(C)CC3)c(C)c3[nH]c4ncc(C)cc4c23)c1 | 2.61 | 13.6 | 10.6 | 2.38 | 3.26 | 0.4 | 8.47 | -0.41 | 0.61 | 0.94 |
| C[C@H](CN(C)C)Oc1nc(Nc2cc3cccc(Cl)c3cn2)cnc1C#N | -0.04 | 5.49 | 3.41 | 0.32 | 0.46 | 0.43 | 1.98 | 0.49 | 0.8 | 0.34 |
| Cc1cc(C(C)Nc2ccccc2)c2nc(N3CCOCC3)cc(=O)n2c1 (stereo not given) | -0.32 | 0.35 | -2.9 | 0.25 | 0.38 | 0.22 | 0.32 | 0.59 | 0.64 | 0.53 |
| CCCNC(=O)c1cn2ncnc(Nc3cc(C(=O)NC4CC4)ccc3C)c2c1C | 0.07 | 0.14 | -4.13 | 0.31 | 0.52 | 0.2 | -0.22 | 0.62 | 1.15 | 0.61 |
| O=C1NC(=O)C(c2ccccc2[N+](=O)[O-])=C1Nc1ccc(O)c(Cl)c1 | -0.28 | 4.16 | -13.3 | 1.12 | 0.7 | 0.82 | -0.2 | 0.75 | 2.88 | 0.07 |

| SMILES | thermal shift delta Tm (LOC_OS04G57630-cb004) [°C] | thermal shift delta Tm (LOC_OS05G07850-cb002) [°C] | thermal shift delta Tm (LOC_OS05G16824-cb004) [°C] | thermal shift delta Tm (LOC_OS05G28520-cb001) [°C] | thermal shift delta Tm (LOC_OS05G30820-cb001) [°C] | thermal shift delta Tm (LOC_OS05G43570-cb004) [°C] | thermal shift delta Tm (LOC_OS06G16330-cb003) [°C] | thermal shift delta Tm (LOC_OS06G22820-cb001) [°C] | thermal shift delta Tm (LOC_OS07G06570-cb004) [°C] | thermal shift delta Tm (LOC_OS07G07230-cb001) [°C] |
| --- | --- | --- | --- | --- | --- | --- | --- | --- | --- | --- |
| C[C@H]1CNCCCN1S(=O)(=O)c1cccc2cncc(F)c12 [Ripasudil (K-115) hydrochloride dihydrate] | 0.43 | 3.53 | -0.98 | 0.51 | 0.26 | 0.76 | 0.41 | 0.46 | 0.19 | 0.2 |
| N#Cc1cccc(-c2c[nH]c3ncnc(N4CCOCC4)c23)c1 | 0.05 | 12.3 | 1 | 0.3 | 0.46 | 0.26 | 3.82 | 0.53 | 0.63 | 0.58 |
| C[C@@H]1CN(CC(=O)Nc2ccc3c(c2)Cc2cccc(-c4cc(=O)cc(N5CCOCC5)o4)c2S3)C[C@H](C)O1 | -0.04 | 0.16 | -0.46 | -0.13 | 0.31 | 0.21 | -0.2 | 0.77 | 1.02 | -0.36 |
| CSc1cccc(Nc2ncc3cc(-c4c(Cl)cccc4Cl)c(=O)n(C)c3n2)c1 | 0.15 | 5.12 | 1.03 | 0.64 | 0.34 | 0.27 | 0.34 | 0.59 | 0.45 | 0.66 |
| Cc1cc(C(=O)NOCCO)c(Nc2ccc(I)cc2F)n(C)c1=O | 0.11 | 0.04 | -9.58 | -0.17 | 0.7 | 0.18 | -0.11 | 0.38 | 1.15 | 0.15 |
| CC(C)(C)c1cnc(CSc2cnc(NC(=O)C3CCNCC3)s2)o1 | -0.47 | 0.35 | -1.08 | 0.48 | 0.47 | 0.31 | 0.18 | 2.84 | 0.7 | -0.01 |
| Cn1c2ccccc2c2c3c(c4c5ccccc5n(CCC#N)c4c21)CNC3=O | 0.32 | 14.2 | 7.06 | 1.51 | 1.15 | 1.86 | 7.19 | 1.21 | -0.17 | 1.18 |
| COc1cc2ncnc(Nc3ccc(O)c(Br)c3)c2cc1OC | 0.28 | 12 | -0.59 | 0.86 | 0.54 | 0.23 | 5.86 | 0.8 | 1.76 | 0.01 |
| Cc1ccc(CNc2ncnc3ccc(-c4ccc(CO)o4)cc23)o1 | 2.38 | 4.33 | -5.36 | -0.16 | 0.29 | 0.04 | 2.56 | 0.43 | 1.5 | 0.62 |
| C[S+]([O-])c1ccc(-c2nc(-c3ccc(F)cc3)c(-c3ccncc3)[nH]2)cc1 (stereo not given) | 0.89 | 1.83 | -0.97 | 1.26 | 0.6 | 1.12 | 0.69 | 0.87 | 1.21 | 0.43 |
| CN1CCN(c2ccc3nc(-c4c(N)c5c(F)cccc5[nH]c4=O)[nH]c3c2)CC1 [Dovitinib (TKI258) Lactate] | 4.11 | 8.85 | 14.8 | 1.89 | 1.87 | 0.71 | 8.12 | 0.62 | 1.96 | 0.72 |
| OC1CCC(Oc2cccc3cnc(Nc4ccc5nc[nH]c5c4)nc23)CC1 (stereo not given) | 4.38 | 13.5 | 18.9 | 0.67 | 2.88 | 1.07 | 12.4 | 0.29 | 1.85 | 0.34 |
| N#Cc1cnc(Nc2cc(NC[C@H]3CNCCO3)c(C(F)(F)F)cn2)cn1 | 0.23 | 4.22 | 4.42 | 0.04 | 0.75 | 0.11 | 2.23 | 0.3 | 1.08 | 0.52 |
| Cc1nc(Nc2ncc(C(=O)Nc3c(C)cccc3Cl)s2)cc(N2CCN(CCO)CC2)n1 [Dasatinib] | 2.57 | 4.35 | 5.06 | 1.02 | 0.42 | 0.75 | 1.61 | 0.79 | 1.03 | 1.1 |
| O=C(O)c1ccc2c3c1cccc3c(=O)n1c3ccccc3nc21 | 0.77 | 7.31 | 1.51 | 0.41 | 0.73 | 0.15 | 4.49 | 0.29 | 0.54 | 1.19 |
| CCN(C)S(=O)(=O)Nc1ccc(F)c(C(=O)c2c[nH]c3ncc(-c4cnc(C5CC5)nc4)cc23)c1F | 1.47 | 6.9 | 1.58 | 1.1 | 0.45 | 0.13 | 1.23 | 0.65 | 0.34 | 1.77 |
| N#Cc1c(O)c2c(-c3ccc(-c4ccccc4O)cc3)csc2[nH]c1=O | 0.93 | 0.59 | -0.44 | 1.06 | 0.78 | 1.18 | 1.03 | 0.91 | 1.2 | 0.19 |
| CC(C)(C)NS(=O)(=O)c1cncc(-c2cc(F)c3nc(N)nn3c2)c1 | 0.3 | 1.74 | 0.61 | 0.78 | 0.53 | 0.59 | 0.88 | 0.87 | 1.73 | 0.06 |
| COc1ccccc1-c1cc(Nc2cccc(CS(N)(=O)=O)c2)ncn1 | 0.35 | 5.65 | 3.26 | 0.95 | 0.39 | 0.37 | 4.76 | 0.66 | 0.36 | -0.22 |
